Laboratory results from PubChem BioAssay (NCI).
The panel holds about 83,000 compounds, 20% with a hit somewhere; the sample as a whole holds those more often.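 Step 1: grow cells in 96-well plates. Step 2: add test compound at a single concentration. Step 3: incubate 48 h. Step 4: record percent growth.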 Unmarked numbers belong to inactive results. Activity calls are given as the source filed them. Rule for the calls: active = growth percent below 10; inactive = the rest.

system: SK-OV-3 ovarian; test: NCI-60 one-dose screen, 48 h (100 = growth as untreated, 0 = no growth, -100 = all killed); details: 10 µM unless noted

SMILES | growth
COc1c(B(O)O)cccc1-c1nc2ccc3[nH]ncc3c2c2c1C1CCC2C1 (stereo not drawn) | 39.8%
O=C(Nc1ccc(Cl)cc1F)c1cc(F)ccc1O | -4.5% (active)
O=c1oc2ccc(I)cc2c(=O)n1-c1ccc(I)cc1F | 0.665% (active)
NCCNc1nc2ccc(F)cc2c2c(=O)c3cc(F)ccc3sc12 | 77.6%
O=C(Nc1ccc(Br)cc1F)c1cc(F)ccc1O | 1.4% (active)
Cc1ccc(Nc2nc(N)c3ccccc3n2)cc1Cl | 80.4%
O=C1c2cc(I)ccc2Oc2cc([N+](=O)[O-])ccc2N1c1ccc(Cl)cc1F | 96.1%
CC1=C(C(=O)OCC2CCN(C(=O)OC(C)(C)C)CC2)[C@H](c2cccc(Br)c2)C2=C(CC(C)(C)CC2=O)N1 | 56%
O=C(c1ccccc1)N(C(=S)NCCc1ccc(Cl)cc1)c1ccc(Cl)cc1 | 104%
C#CCn1cc(C=C2C(=O)NC(=O)NC2=O)c2cc(Cl)ccc21 | 112%
O=c1oc2ccc(Br)cc2c(=O)n1-c1ccc(F)cc1F | -10.9% (active)
O=C(Nc1ccc(Br)cc1F)c1cc(I)ccc1O | -10.4% (active)
O=c1oc2ccc(Cl)cc2c(=O)n1-c1cc(C(F)(F)F)cc(C(F)(F)F)c1 | -10.6% (active)
O=c1oc2ccc(Br)cc2c(=O)n1-c1ccc(I)cc1F | 6.53% (active)
O=c1oc2ccc(-c3ccc(F)cc3F)cc2c(=O)n1-c1cccc(C(F)(F)F)c1 | -9.56% (active)
O=c1oc2ccc(F)cc2c(=O)n1-c1ccc(Br)cc1F | -3.03% (active)
O=c1oc2ccc(I)cc2c(=O)n1-c1ccc(Br)cc1F | -9.81% (active)
Cc1nc(Nc2ccccn2)sc1C(=O)/C=C/c1ccc(Cl)cc1 | 26.9%
Nc1cccc(Nc2cc(S(=O)(=O)O)c(N)c3c2C(=O)c2ccccc2C3=O)c1 | 88.6%
COc1ccc2sc(N(Cc3cccnc3)C(=O)c3ccc(C#N)cc3)nc2c1 | 106%

SMILES | growth
COc1cccc(C2=NN3C(C2)c2ccccc2OC3c2ccc(/C=C3\SC(=O)NC3=O)cc2)c1 (stereo not drawn) | 96.8%
O=C1c2cc(Br)ccc2Oc2cc([N+](=O)[O-])ccc2N1c1ccc(I)cc1F | 115%
O=c1oc2ccc(Cl)cc2c(=O)n1-c1ccc(Cl)cc1F | -2.36% (active)
COc1ccc(C2C3=C(COC3=O)N(CCO)c3cc4c(cc32)OCCO4)cc1 (stereo not drawn) | 86.5%
CC[C@]1(O)C[C@@H]2CN(CCc3c([nH]c4ccccc34)[C@@](C(=O)OC)(c3cc4c(cc3OC)N(C)[C@H]3[C@@](O)(C(=O)OC)[C@H](OC(=O)CCCBr)[C@]5(CC)C=CCN6CC[C@]43[C@@H]65)C2)C1 | 30.8%
O=C1c2cc(Cl)ccc2Oc2cc([N+](=O)[O-])ccc2N1c1ccc(F)cc1F | 111%
COc1ccccc1N1C(=N)S/C(=C\c2ccc(OCc3ccccc3F)cc2)C1=O | 102%
CC[C@]1(O)C[C@@H]2CN(CCc3c([nH]c4ccccc34)[C@@](C(=O)OC)(c3cc4c(cc3OC)N(C)[C@H]3[C@@](O)(C(=O)OC)[C@H](OC(C)=O)[C@]5(CC)C=CCN6CC[C@]43[C@@H]65)C2)C1 | 43.5%
O=c1c2cc(F)ccc2sc2c(NCCCNCCO)nc3ccc(Cl)cc3c12 | 87.7%
COc1cc2cc3c(=O)n4c(cc5cc(OC)ncc54)c(=O)n3c2cn1 | 113%
Nc1ccc(-c2nn3c(CCC(=O)c4nc5ncccc5[nH]4)nnc3s2)c(O)c1 | 91.4%
O=c1oc2ccc(Br)cc2c(=O)n1-c1ccc(Cl)cc1F | 1.82% (active)
COc1ccc(/C=C2\NC(=O)NC2=O)cc1O | 103%
CN(C)c1ccc(/C=C/c2ccnc3c(O)cccc23)cc1 | 24.7%
O=C(c1ccccc1)N(C(=S)NCCc1ccc(Cl)cc1)c1ccccc1 | 114%
O=c1oc2ccc(Cl)cc2c(=O)n1-c1ccc(F)cc1F | -7.81% (active)
CC(C)C[C@H](C(=O)N[C@@H](C)C(N)=O)N1CC=CCN(O)S1(=O)=O | 108% [5 µM]
O=C(Nc1ccc(Cl)cc1F)c1cc(I)ccc1O | -4.98% (active)
O=C(CCc1nnc2sc(Cc3ccccc3Cl)nn12)c1nc2ncccc2[nH]1 | 108%

system: IGROV1 ovarian; test: as above; details: 10 µM unless noted

SMILES | growth
COc1c(B(O)O)cccc1-c1nc2ccc3[nH]ncc3c2c2c1C1CCC2C1 (stereo not drawn) | 76.1%
O=C(Nc1ccc(Cl)cc1F)c1cc(F)ccc1O | 17.5%
O=c1oc2ccc(I)cc2c(=O)n1-c1ccc(I)cc1F | 15.9%
NCCNc1nc2ccc(F)cc2c2c(=O)c3cc(F)ccc3sc12 | 22.9%
O=C(Nc1ccc(Br)cc1F)c1cc(F)ccc1O | 19.2%
Cc1ccc(Nc2nc(N)c3ccccc3n2)cc1Cl | 57.3%
O=C1c2cc(I)ccc2Oc2cc([N+](=O)[O-])ccc2N1c1ccc(Cl)cc1F | 72.3%
CC1=C(C(=O)OCC2CCN(C(=O)OC(C)(C)C)CC2)[C@H](c2cccc(Br)c2)C2=C(CC(C)(C)CC2=O)N1 | 35.9%
O=C(c1ccccc1)N(C(=S)NCCc1ccc(Cl)cc1)c1ccc(Cl)cc1 | 87.4%
C#CCn1cc(C=C2C(=O)NC(=O)NC2=O)c2cc(Cl)ccc21 | 82.8%
O=c1oc2ccc(Br)cc2c(=O)n1-c1ccc(F)cc1F | 19.3%
O=C(Nc1ccc(Br)cc1F)c1cc(I)ccc1O | 16.6%
O=c1oc2ccc(Cl)cc2c(=O)n1-c1cc(C(F)(F)F)cc(C(F)(F)F)c1 | 16%
O=c1oc2ccc(Br)cc2c(=O)n1-c1ccc(I)cc1F | 15.8%
O=c1oc2ccc(-c3ccc(F)cc3F)cc2c(=O)n1-c1cccc(C(F)(F)F)c1 | 20.5%
O=c1oc2ccc(F)cc2c(=O)n1-c1ccc(Br)cc1F | 17%
O=c1oc2ccc(I)cc2c(=O)n1-c1ccc(Br)cc1F | 16.3%
Cc1nc(Nc2ccccn2)sc1C(=O)/C=C/c1ccc(Cl)cc1 | 13.9%
Nc1cccc(Nc2cc(S(=O)(=O)O)c(N)c3c2C(=O)c2ccccc2C3=O)c1 | 106%
COc1ccc2sc(N(Cc3cccnc3)C(=O)c3ccc(C#N)cc3)nc2c1 | 98.1%

SMILES | growth
COc1cccc(C2=NN3C(C2)c2ccccc2OC3c2ccc(/C=C3\SC(=O)NC3=O)cc2)c1 (stereo not drawn) | 100%
O=C1c2cc(Br)ccc2Oc2cc([N+](=O)[O-])ccc2N1c1ccc(I)cc1F | 97.9%
O=c1oc2ccc(Cl)cc2c(=O)n1-c1ccc(Cl)cc1F | 14.3%
COc1ccc(C2C3=C(COC3=O)N(CCO)c3cc4c(cc32)OCCO4)cc1 (stereo not drawn) | 80.7%
CC[C@]1(O)C[C@@H]2CN(CCc3c([nH]c4ccccc34)[C@@](C(=O)OC)(c3cc4c(cc3OC)N(C)[C@H]3[C@@](O)(C(=O)OC)[C@H](OC(=O)CCCBr)[C@]5(CC)C=CCN6CC[C@]43[C@@H]65)C2)C1 | 11.2%
O=C1c2cc(Cl)ccc2Oc2cc([N+](=O)[O-])ccc2N1c1ccc(F)cc1F | 75.9%
COc1ccccc1N1C(=N)S/C(=C\c2ccc(OCc3ccccc3F)cc2)C1=O | 73.5%
CC[C@]1(O)C[C@@H]2CN(CCc3c([nH]c4ccccc34)[C@@](C(=O)OC)(c3cc4c(cc3OC)N(C)[C@H]3[C@@](O)(C(=O)OC)[C@H](OC(C)=O)[C@]5(CC)C=CCN6CC[C@]43[C@@H]65)C2)C1 | 9.76% (active)
O=c1c2cc(F)ccc2sc2c(NCCCNCCO)nc3ccc(Cl)cc3c12 | 32%
COc1cc2cc3c(=O)n4c(cc5cc(OC)ncc54)c(=O)n3c2cn1 | 95.8%
Nc1ccc(-c2nn3c(CCC(=O)c4nc5ncccc5[nH]4)nnc3s2)c(O)c1 | 70.9%
O=c1oc2ccc(Br)cc2c(=O)n1-c1ccc(Cl)cc1F | 15.7%
COc1ccc(/C=C2\NC(=O)NC2=O)cc1O | 107%
CN(C)c1ccc(/C=C/c2ccnc3c(O)cccc23)cc1 | 11.4%
O=C(c1ccccc1)N(C(=S)NCCc1ccc(Cl)cc1)c1ccccc1 | 102%
O=c1oc2ccc(Cl)cc2c(=O)n1-c1ccc(F)cc1F | 16.2%
CC(C)C[C@H](C(=O)N[C@@H](C)C(N)=O)N1CC=CCN(O)S1(=O)=O | 120% [5 µM]
O=C(Nc1ccc(Cl)cc1F)c1cc(I)ccc1O | 27.2%
O=C(CCc1nnc2sc(Cc3ccccc3Cl)nn12)c1nc2ncccc2[nH]1 | 79.6%
